Assay [1] deals with Thyrotropin receptor (Homo sapiens) (UniProt P16473). Description: qHTS assay to identify small molecule agonists of the thyroid stimulating hormone receptor (TSHR) signaling pathway (AID 1224843; calls by dose curve; further: nearly all actives have a fitted effect of over 45% in size). In short, it runs like this:
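TSHR-expressing HEK293 cells (800 per well) were exposed to compounds for 30 min at room temperature. cAMP was then detected by HTRF competition with cAMP-d2 and anti-cAMP cryptate, read after 1 h at room temperature. Fifteen concentrations, triplicate.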

A short description of assay [2]: qHTS assay to identify small molecule agonists of the hypoxia (HIF-1) signaling pathway - cell viability counter screen (AID 1224844; calls by dose curve; further: nearly all actives have a fitted effect of over 50% in size; further: potency means the concentration at half of the fitted maximal effect). In short, it runs like this: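 Cells (HRE-bla ME-180, 2,000 per well) sat 5 hrs at 37C, got compound for 17 hrs, were read for CCF4-AM FRET, and were finally lysed with CellTiter-Glo for a 30 min room-temperature luminescence read.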
A general note: In qHTS, concentration-response curves come from the screen itself.

A short description of assay [3]: qHTS assay to identify small molecule agonists of the hypoxia (HIF-1) signaling pathway (AID 1224846; active means well fitted activation curve with a large enough effect in the signal ratio in the repeat runs, not every such curve was filed as active; the % refers to the signal ratio). In a few lines:
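A low-serum medium (0.5% dialyzed FBS) holding 2,000 HRE-bla ME-180 cells per well is preincubated for 5 hrs, dosed with compounds by pintool, and kept a further 17 hrs at 37C, 5% CO2 before CCF4-AM FRET detection of beta-lactamase.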

Assay [4] in a line: qHTS assay to identify small molecule agonists of H2AX - cell viability counter screen (AID 1224847; calls by dose curve; further: nearly all actives have a fitted effect of over 30% in size; further: potency means the concentration at half of the fitted maximal effect). In a few lines: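 CHO-K1 cells plated overnight at 37C, then exposed 3 h at 37C to compounds at 15 concentrations (0.76% DMSO final). Viability by CellTiter-Glo luminescence after 30 min at room temperature.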
The nature of assay [5]: qHTS assay to identify small molecule antagonists of the estrogen related receptor (ERR) signaling pathway from Tox21 library (AID 1224848). Further: nearly all actives have a fitted effect of over 50% in size. In a few lines: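 Cells: ERR line, 2,000/well; 6 h preincubation 37 C/5% CO2. Cpd in DMSO via pin tool; 18 h, 37 C. ONE-Glo, 30 min RT, luminescence.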
A short description of assay [6]: qHTS RealTime-Glo MT Cell Viability Assay in HepG2 cells - 24 hour (AID 1224867). Further: nearly all actives have a fitted effect of over 50% in size. In short, it runs like this: (§1)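 Luminescence read-out: viable HepG2 cells reduce a prosubstrate to a NanoLuc substrate, giving a signal proportional to live cell number. Reads taken at 0, 8, 16, 24, 32 and 40 h of compound exposure at 37 C.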
The nature of assay [7]: A CellTox Green Cytotoxicity Assay to monitor cytotoxicity in HEK293 cells - 0 hour (AID 1224869). Further: nearly all actives have a fitted effect of over 50% in size. In a few lines:
(§2)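 Fluorescence intensity, read at 0, 8, 16, 24, 32 and 40 h of compound treatment, reflected dye binding to DNA of dead HEK293 cells; compounds (23 nL, DMSO) were added 5 h after plating cells with reagent.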

A short description of assay [8]: qHTS RealTime-Glo MT Cell Viability Assay in HepG2 cells - 40 hour (AID 1224870). Further: nearly all actives have a fitted effect of over 50% in size. In a few lines: (§3)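 HepG2 cells mixed with RealTime-Glo MT reagents (NanoLuc plus cell-permeant prosubstrate) were seeded at 600 cells/well, incubated 5 h at 37 C/5% CO2, then pinned with compounds in DMSO; nonlytic luminescence tracked viability during 40 h treatment.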
Assay [9] in a line: A CellTox Green Cytotoxicity Assay to monitor cytotoxicity in HEK293 cells - 40 hour (AID 1224871). Further: nearly all actives have a fitted effect of over 45% in size. Further: potency means the concentration at half of the fitted maximal effect. In short, it runs like this: as §2
Assay [10] in a line: qHTS RealTime-Glo MT Cell Viability Assay in HEK293 cells - 16 hour (AID 1224872). Further: nearly all actives have a fitted effect of over 50% in size. Further: potency means the concentration at half of the fitted maximal effect. In short, it runs like this:
(§4)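 Nonlytic real-time viability readout: viable cells convert prosubstrate to NanoLuc substrate, giving luminescence proportional to live cell number. HEK293, 600 cells/well, compound added after 5 h, continuous culture at 37 C.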

The nature of assay [11]: qHTS RealTime-Glo MT Cell Viability Assay in HepG2 cells - 8 hour (AID 1224873). Further: nearly all actives have a fitted effect of over 55% in size. In short, it runs like this: as §3
Assay [12] can be described thus: qHTS RealTime-Glo MT Cell Viability Assay in HEK293 cells - 40 hour (AID 1224874). Further: nearly all actives have a fitted effect of over 50% in size. Further: potency means the concentration at half of the fitted maximal effect. The settings on record: RealTime-Glo luminescence; max response: stronger effect = lower value. In short, it runs like this:
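Viable HEK293 cells reduce a cell-permeant prosubstrate; the product diffuses out and is consumed by NanoLuc in the medium to give light. Compounds went in after a 5 h incubation and plates were read over the treatment course.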

Assay [13] can be described thus: A CellTox Green Cytotoxicity Assay to monitor cytotoxicity in HEK293 cells - 24 hour (AID 1224875). Further: nearly all actives have a fitted effect of over 45% in size. In short, it runs like this:
as §2

The nature of assay [14]: A CellTox Green Cytotoxicity Assay to monitor cytotoxicity in HepG2 cells - 16 hour (AID 1224876). Further: nearly all actives have a fitted effect of over 45% in size. In short, it runs like this: (§5)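 Using 1536-well format, dye-containing HepG2 suspension was seeded, allowed 5 h at 37 C/5% CO2, dosed by pintool with compounds, positive and negative controls, and imaged for fluorescence across 40 h.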
Assay [15] in a line: qHTS RealTime-Glo MT Cell Viability Assay in HepG2 cells - 32 hour (AID 1224877). Further: nearly all actives have a fitted effect of over 55% in size. In short, it runs like this: as §1
A short description of assay [16]: A CellTox Green Cytotoxicity Assay to monitor cytotoxicity in HepG2 cells - 24 hour (AID 1224878). Further: nearly all actives have a fitted effect of over 45% in size. In a few lines:
as §5

A short description of assay [17]: A CellTox Green Cytotoxicity Assay to monitor cytotoxicity in HepG2 cells - 40 hour (AID 1224879). Further: nearly all actives have a fitted effect of over 40% in size. In short, it runs like this:
as §5

Assay [18] in a line: qHTS assay to identify small molecule agonists of H2AX (AID 1224845; active means well fitted activation curve with a large enough effect in the signal ratio in the repeat runs, not every such curve was filed as active; the % refers to the signal ratio). In a few lines: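 Wild-type CHO-K1 cells plated overnight, then exposed 3 hr at 37C to compounds at 15 concentrations (0.76% DMSO). Lysed, then HTRF anti-pH2AX(S139)-cryptate/anti-H2AX-d2 detection after 24 hr at room temperature; emissions 665 and 620 nm.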
The nature of assay [19]: qHTS assay to identify small molecule agonists of the estrogen related receptor (ERR) signaling pathway from Tox21 library (AID 1224849; calls by dose curve; further: nearly all actives have a fitted effect of over 15% in size). Conditions: ERR reporter cell line, ONE-Glo luciferase, 18 h; at 92.4 µM (top of the series) unless noted. In a few lines: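 Screening used an NTP-provided ERR luciferase cell line. Compounds in DMSO were added 6 h after seeding and left 18 h at 37 C before a 30 min ONE-Glo step and luminescence reading.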

Assay [20] can be described thus: qHTS RealTime-Glo MT Cell Viability Assay in HEK293 cells - 32 hour (AID 1224868). Further: nearly all actives have a fitted effect of over 50% in size. Further: potency means the concentration at half of the fitted maximal effect. In a few lines:
as §4

Each structure is given as a SMILES string. Unmarked numbers belong to inactive results. Records with an inconclusive call do not appear. Calls of active or inactive are those of the source. Unless noted, the call rests on the fitted dose curve; in most records, active means well fitted curve in the direction sought with a large enough effect in the repeat runs; inconclusive means weak or mixed curves; inactive means no such curve, though single readings can be large; an effect the other way counts as inactive or inconclusive.
On the % scale 0 is the no-effect control and ±100 the full control effect.

Thyrotropin receptor (Homo sapiens), sequence (P16473 whole entry, looked up): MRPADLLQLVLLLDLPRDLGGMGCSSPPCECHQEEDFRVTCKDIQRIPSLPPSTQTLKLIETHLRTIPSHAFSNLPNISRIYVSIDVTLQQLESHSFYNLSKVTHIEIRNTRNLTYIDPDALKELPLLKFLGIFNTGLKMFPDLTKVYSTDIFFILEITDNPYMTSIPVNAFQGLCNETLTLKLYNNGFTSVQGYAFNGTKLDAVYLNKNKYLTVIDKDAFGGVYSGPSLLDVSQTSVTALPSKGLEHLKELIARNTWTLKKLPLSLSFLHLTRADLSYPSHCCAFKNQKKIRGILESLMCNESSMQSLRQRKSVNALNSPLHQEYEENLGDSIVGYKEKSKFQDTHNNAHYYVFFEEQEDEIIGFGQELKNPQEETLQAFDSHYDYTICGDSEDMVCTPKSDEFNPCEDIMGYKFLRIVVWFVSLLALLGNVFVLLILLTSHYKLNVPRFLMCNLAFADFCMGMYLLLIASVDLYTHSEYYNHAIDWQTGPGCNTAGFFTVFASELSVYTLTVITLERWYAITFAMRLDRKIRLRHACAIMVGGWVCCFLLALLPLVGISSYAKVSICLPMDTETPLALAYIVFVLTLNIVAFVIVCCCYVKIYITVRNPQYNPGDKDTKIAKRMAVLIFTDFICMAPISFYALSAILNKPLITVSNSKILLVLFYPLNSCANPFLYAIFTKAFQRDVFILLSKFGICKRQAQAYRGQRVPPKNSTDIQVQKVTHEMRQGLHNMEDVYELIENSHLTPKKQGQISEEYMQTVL

For `CC(C)(O)c1ccccc1CC[C@@H](SCC1(CC(=O)O)CC1)c1cccc(/C=C/c2ccc3ccc(Cl)cc3n2)c1`, the Potency entry in [1], in assay [2], in assay [4], in assay [5], in [6] and in assay [7] was “inactive” each time. The Potency entry in [8], in assay [9], in assay [10], in [11], in assay [13] and in assay [14] was “inactive” each time. Besides, the Potency entry in assay [15], in [16] and in assay [17] was “inactive” throughout. Besides, the result in assay [3] was inactive. Besides, the max response in [12] was 0.38%.
`O=C(CS)OCCOC(=O)CS`: the Potency entry in [1], in assay [18], in [4], in [6], in assay [20] and in assay [8] was “inactive” in each case. The Potency result in [9], in assay [10], in [11], in [13], in assay [14] and in [15] was “inactive” throughout. Further, the Potency result in [16] and in assay [17] was “inactive” in each case. The result in assay [3] was inactive. Also, in assay [19], the activity change, positive = activation is -27.9%. The max response in assay [12] is 0.141%.
As for `CN(C(=O)C(Cl)Cl)c1ccc(OC(=O)c2ccco2)cc1`, the Potency result in [1], in assay [2], in [4], in assay [6], in [20] and in assay [7] was “inactive” in each case. Besides, the Potency result in assay [8], in assay [9], in [10], in [13], in [14] and in assay [15] was “inactive” each time. Further, the Potency result in assay [16] and in assay [17] was “inactive” each time. Further, in assay [12], the max response was -3.14%.
Regarding `CCn1cc(C(=O)O)c(=O)c2cc(F)c(N3CCNCC3)nc21`, the Potency result in [1], in assay [2], in [4], in [6], in assay [20] and in assay [7] was “inactive” throughout. The Potency entry in [8], in [9], in assay [10], in assay [11], in [13] and in assay [14] was “inactive” throughout. Besides, the Potency entry in assay [15] and in assay [16] was “inactive” in each case. Besides, in assay [12], the max response is 10.3%.
Regarding `C=CC(C)(C)CC(=O)OC`, the Potency result in assay [1], in [4], in assay [6], in assay [7], in [8] and in [9] was “inactive” throughout. Further, the Potency result in [11], in assay [13], in assay [14], in assay [15], in [16] and in [17] was “inactive” each time. Besides, the Potency in assay [2] is 12.3 µM (active); in assay [20] it was 1.38 µM (active); in assay [10], 1.38 µM (active); in [12] it was 1.55 µM (active). In addition, the outcome in assay [3] was inactive.
In the case of `CCCCC/C(=C\c1ccccc1)CO`, the Potency result in [1], in [18], in assay [6], in assay [20], in assay [7] and in [8] was “inactive” in each case. Also, the Potency result in assay [10], in assay [11], in [14], in [15], in assay [16] and in assay [17] was “inactive” throughout. For the same compound, the compound was called inactive in assay [3]. Moreover, the Potency was 112 µM (active) in [4] and 43.1 µM (active) in assay [9]. Moreover, in assay [12], the max response was -12.8%.
Consider `Cc1cc(S(=O)(=O)O)ccc1N=Nc1c(O)ccc2ccccc12`, for which the Potency result in assay [1], in assay [2], in assay [5], in assay [6], in [7] and in [8] was “inactive” each time. In addition, the Potency entry in assay [9], in assay [10], in assay [13], in assay [14], in assay [15] and in [16] was “inactive” throughout. The Potency result in [17] is “inactive”. In [3], the compound was called inactive. For the same compound, the activity change, positive = activation in [19] is -1.94%. Further, the max response in assay [12] was -12.7%.
On to `CCCCCCOC(=O)CCCCCCCC(=O)OCCCCCC`, for which the Potency entry in assay [1], in [2], in assay [4], in assay [6], in [20] and in assay [7] was “inactive” throughout. Also, the Potency result in assay [8], in [9], in [10], in assay [11], in assay [13] and in [14] was “inactive” in each case. Further, the Potency result in assay [15], in [16] and in assay [17] was “inactive” each time. In addition, the call in [3] was inactive. For the same compound, the max response in assay [12] is 1.87%.

Source of the values: PubChem BioAssay (Tox21).
